The test concerns VDR:RXRa (NR concentration 270 nM, RXRa partner concentration 90 nM). Briefly: PBM binding z-score (relative to random genomic background probes); higher = stronger binding; sequences stand for … in GC…GCGATTGACAGCGTAGAATGAAGG
Here is the method:
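Protein-binding microarray (Agilent 4x180K custom design, double-stranded 60-nt probes: 5' GC cap, 34-nt variable region, 24-nt constant primer region; full probe sequence given). Purified or IVT nuclear receptor:RXRα heterodimers (3:1 NR:RXRα, mostly 270:90 nM) or homodimers were incubated for 1 h in PBS with 2% milk and no ligand, then detected with Alexa488 antibodies. Fluorescence from o1-orientation probes (~5 replicates averaged) was converted to z-scores against 500 random hg19 background probes. Variable regions are seed direct-repeat (DR0–DR5) sites, all their single-nucleotide variants and half-site ablations.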
On to CAAACTAGGTCACAAAGGTCAAAGTCCGTGCGTA, for which the PBM binding z-score worked out at 7.28.

For the sequence TCTATTAGGTGATTAGGGCAACCGAAACAGCGGA, the PBM binding z-score is 0.268.

For the sequence CCTTGCGGGTCACTCCAGGTTATAGCATCGGAGT, the PBM binding z-score stood at 3.51.

AGTAAAAGTTCATCTAGGTAACGTAAGATATGCT showed a PBM binding z-score of 4.57.

As to CCTAGCAGGCCAGGGTCGCTCAAGCATTTCGCTT, the PBM binding z-score came to 0.8.

TCTGCTAGATCAACGATGGTCAGCTAATCTGCTA: the PBM binding z-score was -0.489.

The sequence CCTGCTGGGTCATGGTCAGCTAATCTACAGTATG displayed a PBM binding z-score of 1.28.

As to GCTATTAGTTGAAAGGGCACCCGAATGATTCTCG, the PBM binding z-score was 0.313.

With GCTAGTTGGTCTGTAAAAGGTCACACACCGGTCG, the PBM binding z-score was 3.94.

On to CATACAGGCTCAGCTAGGCCAGAGTAGGGACGGC, for which the PBM binding z-score is -0.721.

The sequence CCTAGTTGGTCAGTAGGTCACACACCGGATATGA registered a PBM binding z-score of 1.91.

Turning to AGAATGAGGTTATACGTAAATCAGGGAAGAAAGT, the PBM binding z-score is 1.21.

Regarding GCTAGTTGGTCAGTAAAAGGCCACACACCGGTCG, the PBM binding z-score is -0.219.

For the sequence GATACATGGTCAGCTAGAGGCCAGAGTATGGAAA, the PBM binding z-score was -0.32.

Turning to TCTTGTAGATCACCAGGAGGTTAAGAAAGATCGA, the PBM binding z-score was found to be 0.799.

The sequence TCTGTTAGTTGATTAGGGCAACCGAAACAGCGGA gave a PBM binding z-score of 0.452.

TAGCCTAGGTCATTCAGGGGCGAGTATAGAAAGC registered a PBM binding z-score of 4.57.

CCTAGTTTGTCAGGAGGTCACACACCGGATATGA gave a PBM binding z-score of 4.19.

On to CTACAAAGGTGAACAAGGTCGTTGATTACTATTC, for which the PBM binding z-score stood at 6.38.

As for CAAACTAGGTCACCGGTAGGTCAAAGTCCGCATG, the PBM binding z-score was found to be 4.75.

In turn, GGAACGAGGGCATTCGAGTTGATAGCCTGGCGAT had a PBM binding z-score of 3.37.

Regarding ACTAGCAGGCCAAGTTTGGGTTACTCAAACAAAG, the PBM binding z-score was -0.254.

The sequence CCTGCTAGGTCAATGATCAGCTAAAGCAGCTCGC yielded a PBM binding z-score of 0.447.

Take GCGACTGGGGCAGAGCAGGTTACCATAAGGTTGG: the PBM binding z-score was -0.508.

For the sequence GGATATAGGTAATACAAGGTGAAAGTCCGATTGT, the PBM binding z-score was 0.64.

Consider ACAGACAGGTGATGAAGATAACTCAGGCTATCAT, for which the PBM binding z-score was -0.422.

CCTACTGGGCCACAGGTCATTGATTCCAATGCTC registered a PBM binding z-score of 1.99.

GTATATAGGTAATACAAGGTGAAAGTCCGATTGT: the PBM binding z-score was found to be 0.822.

In turn, TCTGCTAGGTCAACGATGGTCAGCTTATCTGCTA showed a PBM binding z-score of 1.63.

AACTCTAGGTAACAAGTTCAGTGAAAGAGAGGAC had a PBM binding z-score of 1.61.

Sequence TTACTAAGGTGAGCTGAGGTCGTTGATCCAACTC registered a PBM binding z-score of 4.42.

In the case of CAGACTGGGGCAAAGGTTACCATACTCAGTACGA, the PBM binding z-score worked out at 1.93.

On to CAGCCTAGGTCCGGGCCAGTATAGGAGGAACGTT, for which the PBM binding z-score is -0.982.

Turning to CGTCCAAGGTCAATGCTTGGTCAGTGAAAGCATT, the PBM binding z-score is 3.69.

As for CCTAGCAGGCCAATCTGGGTCTCTCAAGGCTTGA, the PBM binding z-score was -0.64.

TGAATGAGGTTAATGATCAGGGAACGTGGCGTCG came in with a PBM binding z-score of 0.633.

For CGAACGAGGGCATAAGTTGATAGCAAATGCCGAT, the PBM binding z-score stood at 0.652.

For CGTCCAAGGTCATAGGTCAGTGAAGAGATGACGG, the PBM binding z-score is 5.32.

Consider CCTTCTAGGTCAATGGTCAGCTAAAGCAGCTCGC, for which the PBM binding z-score came to 1.16.

Regarding ACAGACAGGTGAGTCAAGGTAACTCAGCTGGACG, the PBM binding z-score was -0.187.

Source of the values: the supplement of paper PMC6555819.
